Screening results from PubChem BioAssay.
BoNT-A LC inh2 – BoNT/A light chain protease inhibitors, primary screen, biochemical, flow cytometry, MLPCN library. Botulinum neurotoxin type A light chain protease (Clostridium botulinum A str. ATCC 3502). multiplex microsphere protease substrate cleavage. inhibition, % at 10 µM. actives 0.17% (n = 360,000); note: plate controls were buffer without enzyme for full effect and enzyme alone for no effect
BoNT-F LC inh – BoNT/F light chain protease inhibitors, primary screen, biochemical, flow cytometry, MLPCN library; Botulinum neurotoxin type F light chain protease (Clostridium botulinum); Multiplex microsphere protease cleavage assay; inhibition, % at 10 µM; actives 0.22% (n = 360,000); in the data active = inhibition above about 35%, passing the limit was not always enough; inconclusive = no clear call, values can overlap the other calls; note: plate controls were buffer without enzyme for full effect and enzyme alone for no effect
Anthrax LF inh2 – Bacillus anthracis LF protease inhibitors, primary screen, biochemical, multiplex microsphere, MLPCN library. actives 0.12% (n = 360,000). Lethal factor (Bacillus anthracis), P15917. inhibition, % at 10 µM. AID 588501, 2011. multiplex microsphere protease cleavage assay; note: plate controls were buffer without enzyme for full effect and enzyme alone for no effect
Bead autofluor – counter-screen for toxin protease inhibitors: compound fluorescence; compound autofluorescence counterscreen, microsphere flow cytometry; active compounds read high; fluorescence intensity (test concentration not listed); actives 3.1% (n = 360,000); AID 624483; in the data active = fluorescence intensity above about 16000; inconclusive = no clear call, values can overlap the other calls
* = called active by the depositor; ? = inconclusive. This is a sample that favours compounds with a hit; in the whole collection about 3.5% have one here. Cut-off read from the data, not from the text of the source, unless noted: active = inhibition above about 30%; inconclusive = no clear call, values can overlap the other calls; inactive = below that.

SMILES	BoNT-A LC inh2	BoNT-F LC inh	Anthrax LF inh2	Bead autofluor
C[C@@H]1Cc2[nH][nH]c(=O)c2[C@H](C)O1	0	-2	3	6307
CCCCNC(=O)C1(C)CCN1Cc1cc(C)ccc1C (configuration not stated)	0	-3	-5	3127
CSc1ccc(/C=C/C(=O)OCC(=O)N2CCN(c3ccccc3)CC2)cc1	0	-7	-4	4147
COC(=O)C[C@@H]1C[C@@H]2c3cc(NS(=O)(=O)c4ccc(F)cc4)ccc3O[C@@H]2[C@H](CO)O1	0	-3	0	3016
O=C(CCOc1cccc(Br)c1)Nc1ccc(F)c(S(=O)(=O)N2CCOCC2)c1	?	?	?	7224
COc1cc2nc(CC(C)C)n(NC(=O)c3ccccc3)c(=O)c2cc1OC	?	3	1	22766*
CCN(CC)S(=O)(=O)c1ccc(C(=O)NCc2n[nH]c(=S)n2Cc2ccccc2)cc1	2	2	0	21413*
O=C(OCC(=O)N1CCOCC1)c1cncc(Br)c1	0	1	-5	4174
COC(=O)CC(NC(=O)c1ccco1)c1cccc2ccccc12 (configuration not stated)	-1	-47	-4	5164
COc1cccc(/C=N/NC(=O)c2csc(-n3nc(C)cc3C(F)(F)F)n2)c1	4	5	8	7607
CCN(CC)c1nc(Nc2ccccc2)nc(Oc2ccc(C(=O)OC)cc2)n1	-1	-13	-6	8534
COc1ccc(C(=O)NCc2ccccc2OC)cc1	6	2	-4	21799*
COc1ccc(S(=O)(=O)CCC(=O)NCCc2ccc(C)cc2)cc1	0	1	-4	16185*
CCN(CC)CCn1c(=S)[nH]c2cc(C(=O)NCCc3ccc(OC)c(OC)c3)ccc2c1=O	-1	3	-4	4476
Cc1ccc(-c2nnn(CC(=O)N(Cc3ccccc3)C(C(=O)NC(C)(C)C)c3ccncc3)n2)o1 (configuration not stated)	-1	4	-2	20840*
CCOCCCNC(=S)NNC(=O)CCn1nc(C)c(Br)c1C	-5	-5	-1	24089*
CCOc1ccccc1-c1n[nH]c(=S)o1	-5	-6	-1	17280*
CCOC(=O)c1[nH]c(C)c(C(=O)Nc2cccc(Cl)c2C)c1C	3	3	-4	19613*
CN1CCc2c(c(N3CCCCC3)nc3n[nH]c(N)c23)C1	?	-3	-1	20525*
COc1ccc(N(C)S(=O)(=O)c2c(C)[nH]c(=O)[nH]c2=O)c(OC)c1	0	-2	-3	23317*
CCN1CCN(S(=O)(=O)c2ccc(Cl)c(C(=O)Oc3ccc(CC(=O)OC)cc3)c2)CC1	0	1	3	3491
CC1CC(=Cc2ccc(N)cc2)C(=O)O1 (configuration not stated)	-1	-2	2	3379
C(=N\n1cnnc1)/c1ccc(OCc2ccccc2)cc1	1	6	0	9724
O=C(Nc1cc([N+](=O)[O-])ccc1N1CCCC1)c1ccccc1	0	-1	-3	4138
CN(C)c1ccc(CNC(=O)C2(C)Cc3c(-c4cccc(C(F)(F)F)c4)ccnc3O2)cc1 (configuration not stated)	-1	-5	-5	3597
SMILES	BoNT-A LC inh2	BoNT-F LC inh	Anthrax LF inh2	Bead autofluor
Cc1ccc(C2C(C#N)=C(N)Oc3cc(N)ccc32)cc1 (configuration not stated)	-2	?	-10	3919
CCOc1ccccc1NC(=S)NCc1ccco1	0	-1	0	22578*
CCn1c(COc2ccccc2C)nnc1SCC(=O)N1CCCCC1	0	-3	-5	9214
COc1ccc(CCn2c(N3CCN(C)CC3)nc3c2c(=O)[nH]c(=O)n3C)cc1	0	2	0	2631
O=C(Nc1ccccc1)c1cc(C2CCCN(C(=O)c3cccs3)C2)on1 (configuration not stated)	0	-2	-6	3620
COc1ccc(OC)c(NC=C2C(=O)OC(C)(C)OC2=O)c1	0	2	0	2896
O=C(NCCc1c[nH]c2ccccc12)c1[nH]c(C(F)(F)F)nc1-c1ccccc1	-1	-8	0	5895
COc1ccc(N=c2oc3c(OC)cccc3cc2C(=O)NCc2ccco2)c(OC)c1	3	2	-11	21143*
Cc1nc(C)c(-c2csc(Nc3ccc(Cl)cn3)n2)s1	0	-4	-2	2753
CCOC(=O)/C=C/C(=O)Nc1cccc([N+](=O)[O-])c1	2	7	-2	2122
O=C(c1cnccn1)N1CCN(S(=O)(=O)c2ccc3ccccc3c2)CC1	0	2	-5	3276
Cc1cc(C(=O)N2CCN(Cc3ccc4c(c3)OCO4)CC2)cs1	-5	-6	-2	25075*
COc1ccc(C(=O)NCCN2CCC(n3c(=O)[nH]c4ccccc43)CC2)cc1F	1	-4	5	5691
COCCNC(=O)c1ccc(CS(=O)(=O)c2ccc(C)cc2)o1	-1	-2	-3	22139*
O=C(NCc1ccccc1)C1c2ccccc2OCC(=O)N1Cc1ccccc1 (configuration not stated)	0	0	-10	5128
C=CCNc1ncnc2c1cnn2-c1ccc(OC)cc1	0	0	-4	16362*
Cc1ccccc1-c1noc(C2CCCCC2)n1	?	-4	-2	22659*
O=C(CN1C(=O)NC2(CCc3ccccc32)C1=O)Nc1ccc(N2CCOCC2)cc1 (configuration not stated)	0	-3	-3	16378*
CCOc1ccc(C(c2c(O)nc(SC)n(C)c2=O)c2c(O)nc(SC)n(C)c2=O)cc1	1	4	0	22263*
CN(CC(=O)Nc1ccc(OC(F)(F)F)cc1)C(=O)c1ccccc1SCC(=O)N1CCCC1	0	-4	-2	3720
COCCn1c(C(C)C)nc2sc3ccccc3c(=O)c2c1=O	?	6	-8	19469*
CCOC(=O)c1cc(NC(=O)N(CC)CC)c(C)nc1C	-2	-3	1	24580*
